Data on ten compounds can be found in PubChem BioAssay (NCI).

About 79,000 compounds went through this panel and 15% of them were active in at least one assay; those are over-represented in the sample as a whole. Values without a mark were called inactive. Activity calls are given as the source filed them. No stated cut-off is given here; in the data, active means growth inhibition above about 70%; inactive means the rest.

Test [1] is described as follows: NCI Yeast Anticancer Drug Screen. Data for the rad50 strain (AID 155).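 Further: 0% = growth of vehicle-only cultures of the same strain.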 To be noted: S. cerevisiae rad50 strain growth inhibition, stronger effect = higher value. In short, it runs like this: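 Compounds were tested on a yeast strain with an engineered DNA damage repair alteration; the reported value is growth inhibition normalised to vehicle treatment.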
A short description of test [2]: NCI Yeast Anticancer Drug Screen. Data for the mec2-1 strain (AID 157). To be noted: S. cerevisiae mec2-1 strain, stronger effect = higher value. The gist of the method: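 Vehicle-treated cultures served as reference for growth inhibition of compound-exposed mec2-1 yeast.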
The nature of test [3]: NCI Yeast Anticancer Drug Screen. Data for the sgs1 mgt1 strain (AID 161).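 Further: 0% = growth of cultures given vehicle only.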 To be noted: S. cerevisiae sgs1 mgt1 strain, stronger effect = higher value. The gist of the method: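 Read-out: growth inhibition vs vehicle controls. Cells: mutant yeast strain deficient in DNA damage repair.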
The nature of test [4]: NCI Yeast Anticancer Drug Screen. Data for the cln2 rad14 strain (AID 165).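 Further: 0% = growth equal to vehicle treated cultures.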 The conditions noted are these: S. cerevisiae cln2 rad14 strain, stronger effect = higher value. In short, it runs like this:
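Each compound was tested on cln2 rad14 yeast. Inhibition of growth was calculated against vehicle-exposed controls.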

A short description of test [5]: NCI Yeast Anticancer Drug Screen. Data for the bub3 strain (AID 167). The conditions noted are these: S. cerevisiae bub3 mutant strain, stronger effect = higher value. The gist of the method:
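Growth of a checkpoint-deficient yeast mutant is measured after compound exposure. Values represent inhibition relative to vehicle.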

A short description of test [6]: NCI Yeast Anticancer Drug Screen. Data for the mlh1 rad18 strain (AID 175). To be noted: S. cerevisiae mlh1 rad18 strain growth inhibition, stronger effect = higher value. In short, it runs like this:
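Vehicle-treated cultures served as the reference for growth inhibition in a yeast strain carrying DNA damage repair alterations exposed to each compound.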

Where [7] appears, read: at 5.0 µM (retest, dose inferred, filed as 0.5).
Setting [8] is: at 50.0 µM (retest, dose inferred, filed as 5.0).

Regarding `Cc1c(N=Nc2ccc(Cl)cc2)c(-c2ccccc2)n(C2OC(CO)C(O)C(O)C2O)c(=S)c1C#N` (stereo not given), the growth inhibition in test [1] (setting [7]) was -9%; in test [1] (setting [8]), 89% (active); in test [1] (at 50.0 µM) it was 96.6% (active); in test [2] (setting [7]) it was -13%; in test [2] (setting [8]) it was 96% (active); in test [2] (at 50.0 µM), 97.2% (active). The growth inhibition in test [3] (setting [7]) is 18%; in test [3] (setting [8]), 48%; in test [3] (at 50.0 µM) it was 97.5% (active); in test [4] (setting [7]), 18%; in test [4] (setting [8]), 95% (active); in test [4] (at 50.0 µM) it was 97.1% (active). Also, the growth inhibition is -2% in test [5] (setting [7]); 95% (active) in test [5] (setting [8]); 97.3% (active) in test [5] (at 50.0 µM); -7% in test [6] (setting [7]); 96% (active) in test [6] (setting [8]); 97.4% (active) in test [6] (at 50.0 µM).
As to `CC[C@H](CC[C@@H](C)C1CC[C@H]2[C@@H]3CCC4=CC(=O)CC[C@]4(C)[C@H]3CC[C@]12C)C(C)C` (stereo not given in full), the growth inhibition in test [1] (setting [7]) was -4%; in test [1] (setting [8]) it was 18%; in test [1] (at 50.0 µM), 50.9%; in test [2] (setting [7]) it was -8%; in test [2] (setting [8]), 65%; in test [2] (at 50.0 µM), 35.7%. Moreover, the growth inhibition was -8% in test [3] (setting [7]); 68% in test [3] (setting [8]); 76% (active) in test [3] (at 50.0 µM); -6% in test [4] (setting [7]); 28% in test [4] (setting [8]); 63.3% in test [4] (at 50.0 µM). Besides, the growth inhibition in test [5] (setting [7]) is -10%; in test [5] (setting [8]), 29%; in test [5] (at 50.0 µM) it was 30.6%; in test [6] (setting [7]) it was 20%; in test [6] (setting [8]), 83% (active); in test [6] (at 50.0 µM), 36%.
On to `Oc1c(C(O)(c2ccccc2)c2ccc3ccccc3c2O)ccc2ccccc12`, for which the growth inhibition in test [1] (setting [7]) was 17%; in test [1] (setting [8]), 81% (active); in test [1] (at 50.0 µM), 84.8% (active); in test [2] (setting [7]), 3%; in test [2] (setting [8]) it was 81% (active); in test [2] (at 50.0 µM), 84.4% (active). For the same compound, the growth inhibition is 13% in test [3] (setting [7]); 76% (active) in test [3] (setting [8]); 79.4% (active) in test [3] (at 50.0 µM); 9% in test [4] (setting [7]); 96% (active) in test [4] (setting [8]); 82.5% (active) in test [4] (at 50.0 µM). Moreover, the growth inhibition in test [5] (setting [7]) is 21%; in test [5] (setting [8]), 95% (active); in test [5] (at 50.0 µM), 89.2% (active); in test [6] (setting [7]), 9%; in test [6] (setting [8]) it was 85% (active); in test [6] (at 50.0 µM), 86.9% (active).
Take `CNc1ccc(N=O)cc1`: the growth inhibition in test [1] (setting [7]) was -1%; in test [1] (setting [8]), 90% (active); in test [1] (at 50.0 µM), 87.8% (active); in test [2] (setting [7]), 27%; in test [2] (setting [8]) it was 99% (active); in test [2] (at 50.0 µM), 90.8% (active). Also, the growth inhibition in test [3] (setting [7]) is 5%; in test [3] (setting [8]), 57%; in test [3] (at 50.0 µM), 89% (active); in test [4] (setting [7]), 19%; in test [4] (setting [8]), 81% (active); in test [4] (at 50.0 µM), 74.7% (active). Besides, the growth inhibition is 25% in test [5] (setting [7]); 98% (active) in test [5] (setting [8]); 89.2% (active) in test [5] (at 50.0 µM); 19% in test [6] (setting [7]); 98% (active) in test [6] (setting [8]); 87.6% (active) in test [6] (at 50.0 µM).
Consider `CC1=C(C(=O)NCc2ccccc2)C(c2ccccc2O)C(C(=O)NCc2ccccc2)=C(C)N1`, for which the growth inhibition in test [1] (setting [7]) was 27%; in test [1] (setting [8]) it was 27%; in test [1] (at 50.0 µM) it was 87.3% (active); in test [2] (setting [7]), 17%; in test [2] (setting [8]) it was 17%; in test [2] (at 50.0 µM), 85% (active). In addition, the growth inhibition in test [3] (setting [7]) was 17%; in test [3] (setting [8]) it was 17%; in test [3] (at 50.0 µM) it was 79.7% (active); in test [4] (setting [7]), 13%; in test [4] (setting [8]), 13%; in test [4] (at 50.0 µM), 71.4% (active). Also, the growth inhibition in test [5] (setting [7]) was 7%; in test [5] (setting [8]), 7%; in test [5] (at 50.0 µM), 86.4% (active); in test [6] (setting [7]), 15%; in test [6] (setting [8]), 15%; in test [6] (at 50.0 µM), 78.2% (active).
In the case of `COc1c2c3c(ccnc3c3ccccc13)C(=O)N2C`, the growth inhibition in test [1] (setting [7]) was 29%; in test [1] (setting [8]), 84% (active); in test [1] (at 50.0 µM), 83% (active); in test [2] (setting [7]), 15%; in test [2] (setting [8]), 72% (active); in test [2] (at 50.0 µM) it was 71.3% (active). The growth inhibition in test [3] (setting [7]) was 19%; in test [3] (setting [8]), 75% (active); in test [3] (at 50.0 µM), 77.7% (active); in test [4] (setting [7]), -3%; in test [4] (setting [8]), 52%; in test [4] (at 50.0 µM), 61%. The growth inhibition in test [5] (setting [7]) was 0%; in test [5] (setting [8]) it was 72% (active); in test [5] (at 50.0 µM), 75.6% (active); in test [6] (setting [7]), 17%; in test [6] (setting [8]), 76% (active); in test [6] (at 50.0 µM) it was 75% (active).
As to `COc1ccc2c(c1)C1(C)CCCC(C)(C(=O)O)C1C(Br)C2=O` (stereo not given), the growth inhibition is 6% in test [1] (setting [7]); 91% (active) in test [1] (setting [8]); 69.8% in test [1] (at 50.0 µM); 20% in test [2] (setting [7]); 98% (active) in test [2] (setting [8]); 46.6% in test [2] (at 50.0 µM). Moreover, the growth inhibition in test [3] (setting [7]) is -12%; in test [3] (setting [8]) it was 97% (active); in test [3] (at 50.0 µM), 84% (active); in test [4] (setting [7]) it was -8%; in test [4] (setting [8]), 96% (active); in test [4] (at 50.0 µM) it was 37.4%. The growth inhibition in test [5] (setting [7]) is 6%; in test [5] (setting [8]) it was 96% (active); in test [5] (at 50.0 µM), 35.2%; in test [6] (setting [7]), 21%; in test [6] (setting [8]) it was 96% (active); in test [6] (at 50.0 µM) it was 72.2% (active).
As for `COC1OC(CBr)C(OC(c2ccccc2)(c2ccccc2)c2ccccc2)C(OC(c2ccccc2)(c2ccccc2)c2ccccc2)C1OC(c1ccccc1)(c1ccccc1)c1ccccc1` (stereo not given), the growth inhibition in test [1] (setting [7]) is -11%; in test [1] (setting [8]) it was 11%; in test [1] (at 50.0 µM), 98.8% (active); in test [2] (setting [7]), -12%; in test [2] (setting [8]) it was -27%; in test [2] (at 50.0 µM), 98.7% (active). Also, the growth inhibition in test [3] (setting [7]) was -11%; in test [3] (setting [8]), -9%; in test [3] (at 50.0 µM), 98.5% (active); in test [4] (setting [7]), -8%; in test [4] (setting [8]), 33%; in test [4] (at 50.0 µM) it was 96.5% (active). Besides, the growth inhibition in test [5] (setting [7]) is -2%; in test [5] (setting [8]) it was 25%; in test [5] (at 50.0 µM) it was 97.7% (active); in test [6] (setting [7]) it was -5%; in test [6] (setting [8]), 32%; in test [6] (at 50.0 µM), 98% (active).
Turning to `CN=S(=O)(OCCCCOS(=O)(=NC)c1ccccc1)c1ccccc1` (stereo not given), the growth inhibition in test [1] (setting [7]) is 16%; in test [1] (setting [8]), 26%; in test [1] (at 50.0 µM), 47.6%; in test [2] (setting [7]) it was 9%; in test [2] (setting [8]) it was 8%; in test [2] (at 50.0 µM), -2.25%. Moreover, the growth inhibition in test [3] (setting [7]) is 20%; in test [3] (setting [8]), 28%; in test [3] (at 50.0 µM), -18.1%; in test [4] (setting [7]), 8%; in test [4] (setting [8]), 10%; in test [4] (at 50.0 µM), -12.4%. In addition, the growth inhibition in test [5] (setting [7]) is 11%; in test [5] (setting [8]), 10%; in test [5] (at 50.0 µM), -29.3%; in test [6] (setting [7]), 39%; in test [6] (setting [8]), 40%; in test [6] (at 50.0 µM), -52.3%.
Consider `CN1CCS(=O)(=O)C1=O`, for which the growth inhibition in test [1] (setting [7]) was 3%; in test [1] (setting [8]) it was 87% (active); in test [1] (at 50.0 µM), 90.3% (active); in test [2] (setting [7]) it was 2%; in test [2] (setting [8]), 93% (active); in test [2] (at 50.0 µM) it was 95.8% (active). Further, the growth inhibition was 1% in test [3] (setting [7]); 75% (active) in test [3] (setting [8]); 42.8% in test [3] (at 50.0 µM); 10% in test [4] (setting [7]); 54% in test [4] (setting [8]); 86.3% (active) in test [4] (at 50.0 µM). In addition, the growth inhibition in test [5] (setting [7]) was 5%; in test [5] (setting [8]), 94% (active); in test [5] (at 50.0 µM), 98% (active); in test [6] (setting [7]), 1%; in test [6] (setting [8]), 63%; in test [6] (at 50.0 µM), 93.2% (active).
